Screening data as filed in PubChem BioAssay.
Only a selection was taken, and hits are over-represented in it overall.
mHTT CaM bind: mHTT-calmodulin interaction abrogation; inhibition, % at 15 µM; AlphaScreen His-mHTT/GST-CaM binding, luminescence; AID 1671202; 3.6% of 190,000 active; P42858;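 further: 0% = both proteins with DMSO and 100% = one protein alone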
Pf apPOL inh: Pf-apPOL DNA polymerase inhibition; AID 1794808; 0.25% of 210,000 active; Recombinant Pf-apPOL, molecular beacon fluorescence, 1.5 h; inhibition, % at 10 µM
* = called active by the depositor; nt = no result shown; + = active, no number. No stated cut-off is given here; in the data, active means inhibition above about 50%; inactive means the rest.

SMILES	mHTT CaM bind	Pf apPOL inh
COc1ccc(NC(=O)CSc2cccc3cccnc23)c([N+](=O)[O-])c1	28	-13
O=C(c1ccsc1)N1CCCC(c2ccnc(Nc3cccc(F)c3)n2)C1 (configuration not stated)	67*	-2
OCCCn1c(-c2ccccc2)csc1=Nc1ccccc1	51*	-1
COc1ccc(C(=O)N2CCC(Nc3ncnc4c3CCC4)CC2)cn1	-2	0
CC(=O)c1c(C(C)=O)c(C)n(CCc2c[nH]c3ccccc23)c1C	5	-13
CCOc1ccc(NC(=O)N2CCc3[nH]cnc3C2c2ccccn2)cc1 (configuration not stated)	94*	-7
COc1ccc(C2=NN(C(=O)CN3CCCCC3)C(c3ccccc3Cl)C2)cc1 (configuration not stated)	9	-1
COc1cccc(C2C3=C(CC(C)(C)CC3=O)NC3=C2C(=O)c2ccccc23)c1OC (configuration not stated)	44	-6
O=C1CC(c2noc(C3CCCC3)n2)CN1c1ccccc1 (configuration not stated)	-8	-8
CC1CCCN(C(=O)c2cc3c(n2C)CCN(Cc2ccc(F)cc2)C3)C1 (configuration not stated)	58*	-6
CC(=O)c1ccc(N=Cc2cc(Br)cc(Cl)c2O)cc1	5	46
COc1cccc(-c2ccc(CN3C(C)C(=O)N(Cc4cn(Cc5ccco5)nn4)CCS3(=O)=O)cc2)c1OC (configuration not stated)	2	0
O=C(NCc1ccc2c(c1)OCO2)c1ccc2nc(-c3ccccn3)c(-c3ccccn3)nc2c1	8	61*
Cc1ccc(Nc2nc(-c3ccccc3)cs2)cc1C	73*	-8
O=C(CCN1CCCC1)c1ccc2ccccc2c1	nt	1
COCCN1C(=O)Cc2c(C)nc(-c3ccncc3)nc21	18	-1
Cc1ccc(C)c(NS(=O)(=O)c2cn(C)c3ncccc23)c1	55*	91*
COc1ccc(C(=O)O/N=C2\C=C(C(C)C)C(=O)C=C2C)cc1Br	+	3
COc1ccccc1[C@@H]1C(c2cccc(Cl)c2)=NN(c2ccccc2)[C@H]1C(=O)N1CCOC1=O	-109	-5
COc1ccc(C2CC(=O)C3=C(C2)Nc2ccccc2NC3c2ccc(Cl)c([N+](=O)[O-])c2)cc1 (configuration not stated)	52*	-15
Cc1cc(O)c(C(C)C)cc1N=C1CSC(=O)N1	53*	-6
COc1cc(/C=C2\Sc3ccccc3C2=O)cc(Br)c1O	59*	-2
Cc1ccc2[nH]c3c(c2c1)CCC1C3=NNC1c1ccco1 (configuration not stated)	79*	-4
Cc1ccccc1C1=N/C(=C\c2sccc2C)C(=O)O1	20	1
COc1ccc(-c2ccc(CN3C(CC(C)C)C(=O)N(Cc4cn(Cc5ccco5)nn4)CCS3(=O)=O)cc2)cc1OC (configuration not stated)	30	-2
SMILES	mHTT CaM bind	Pf apPOL inh
CC(C)C1C(=O)N(Cc2cn(Cc3ccco3)nn2)CCS(=O)(=O)N1Cc1ccc(-c2ccc(F)nc2)cc1 (configuration not stated)	60*	-7
CCOc1ccc(-n2sc3c(c2=S)-c2ccc(OC)cc2NC3(C)C)cc1	94*	nt
O=C(CC1(O)C(=O)N(CCc2ccccc2)c2ccccc21)c1cccs1 (configuration not stated)	8	-10
O=C(c1ccoc1)N1CCCC2(C1)Nc1ccccc1NC2=NCc1ccccc1 (configuration not stated)	100*	4
Cc1ccc(S(=O)(=O)Cc2nc(-c3cccc(Br)c3)no2)cc1	-30	-3
COc1ccccc1CNC(=O)c1cc2n(n1)CCCN(Cc1ccc(Cl)cc1)C2=O	15	-3
Cn1nc(COCc2ccccc2)c2c1CCN(S(=O)(=O)c1ccccc1)C2	27	0
CCOCC(=O)N1CCCC(c2ccnc(Nc3ccc(OC)cc3)n2)C1 (configuration not stated)	7	-2
CCn1c(C2CCN(C(=O)CC(C)(C)C)C2)nc2cccnc21 (configuration not stated)	-6	-1
Cc1ccc(N2C(=O)c3c(C)nc4ccccc4c3C2=O)cc1C	12	2
CSc1cccc(NC(=O)N2CCc3c(c(-c4nc(C5CC5)no4)nn3C)C2)c1	52*	-6
O=C(NCCN1CCCCCC1)c1ccc2c(c1)nc1n2CCCCC1	2	3
COc1ccc(Cl)cc1NC(=O)c1c(NCc2ccncc2)sc2c1CCC(C)C2 (configuration not stated)	73*	-15
Cc1cc(NC(=O)C2CCN(C(=O)NCc3ccc(F)cc3)CC2)no1	-11	0
COc1cccc(/C=C2/SC(=Nc3ccccc3Cl)NC2=O)c1OC	8	-3
CCOc1ccc(Cl)cc1/C=C1/C(=O)ON=C1C	30	-9
O=C(Oc1ccc2c(c1)OC(=Cc1ccccc1)C2=O)c1ccco1	4	-4
CC(C)Cc1ccc(CN2C(C(C)C)C(=O)N(Cc3cn(CCC4OCCO4)nn3)CCS2(=O)=O)cc1 (configuration not stated)	8	-8
O=C(O)c1cccc(N=Cc2cc(Cl)cc([N+](=O)[O-])c2O)c1	9	2
CC(=O)N(C(C)=O)c1ncc2c([nH]c3ccccc32)c1C#N	83*	-3
OC(COc1ccc(C23CC4CC(CC(C4)C2)C3)cc1)CN1CCCCC1 (configuration not stated)	100*	4
O=C(O)c1ccccc1C(=O)c1ccc(N2CCCCC2)c([N+](=O)[O-])c1	3	-10
Cc1ccc(-n2nc3c(c2NC(=O)c2ccc(Br)o2)CSC3)cc1	47	-6
Cc1cc2[nH]c(C(=O)Nc3cccc(C)c3C)c(CN3CCOCC3)c2s1	53*	-9
CCn1c(C(=O)NCc2ccccc2F)cc2sc(C)cc21	30	-4
SMILES	mHTT CaM bind	Pf apPOL inh
CN(C)CCNC(=O)Cc1ccccc1	-6	-7
Cc1ccc(S(=O)(=O)N(CC(=O)N2CCC(C(N)=O)CC2)C2CCCCC2)cc1	-2	4
O=C(O)c1c2c(nc3c1cnn3C1CCCC1)CCC2	-3	nt
NS(=O)(=O)c1ccc(NC(=O)CN2CC(=O)Oc3ccccc32)cc1	98*	-166
CCCc1cc(C2CCCN2C(=O)Nc2ccc(OC)cc2OC)no1 (configuration not stated)	-4	-4
O=C(Nc1ccc(F)c(F)c1)c1ccc(F)c(S(=O)(=O)NCc2ccco2)c1	0	-21
Nc1ncnc(Nc2ccccc2N=Cc2ccccc2O)c1[N+](=O)[O-]	16	1
CC(=O)Nc1ccc(C=C[N+](=O)[O-])cc1	nt	-6
O=C(Nc1ccc(NC(=O)c2cc(Cl)ccc2Cl)cc1)c1cccs1	9	-16
O=C1CCc2c1[nH]c1ccc(C3CCCCC3)cc21	10	4
CCC1CN2C=NC(N3CCN(S(=O)(=O)c4cccc(OC)c4)CC3)=CC2=N1 (configuration not stated)	17	3
COc1ccc(NC(=O)c2c(NCc3ccccn3)sc3c2CCC(C)C3)c(OC)c1 (configuration not stated)	49	-17
COc1ccc(C(=O)N2CC(=O)Nc3ccc(C)cc3C2c2ccc(F)cc2)cc1OC (configuration not stated)	25	-7
Cc1ccc2[nH]c3c(c2c1)CCCC3NCc1ccc(Cl)cc1 (configuration not stated)	73*	-4
